The panel holds about 83,000 compounds, 20% with a hit somewhere; the sample as a whole holds those more often.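 Single-concentration screen, 48 h exposure, 96-well plates. Endpoint: percent growth. Below 10 = active.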 Unmarked numbers belong to inactive results. Activity calls are given as the source filed them.
What was measured:
Assay in all cases: NCI-60 one-dose screen, 48 h (100 = growth as untreated, 0 = no growth, -100 = all killed)
[1] = test system: EKVX NSCLC; settings: 10 µM unless noted
[2] = test system: SN12C renal; settings: 10 µM unless noted
[3] = test system: UO-31 renal; settings: 10 µM unless noted
[4] = test system: TK-10 renal; settings: 10 µM unless noted
[5] = test system: ACHN renal; settings: 10 µM unless noted
[6] = test system: CAKI-1 renal; settings: 10 µM unless noted
[7] = test system: A498 renal; settings: 10 µM unless noted
[8] = test system: CCRF-CEM leukemia; settings: 10 µM unless noted
[9] = test system: MOLT-4 leukemia; settings: 10 µM unless noted
[10] = test system: SR leukemia; settings: 10 µM unless noted
[11] = test system: RPMI-8226 leukemia; settings: 10 µM unless noted
[12] = test system: OVCAR-8 ovarian; settings: 10 µM unless noted
[13] = test system: OVCAR-5 ovarian; settings: 10 µM unless noted
[14] = test system: OVCAR-4 ovarian; settings: 10 µM unless noted
[15] = test system: IGROV1 ovarian; settings: 10 µM unless noted
[16] = test system: OVCAR-3 ovarian; settings: 10 µM unless noted
[17] = test system: HS 578T breast; settings: 10 µM
[18] = test system: NCI/ADR-RES ovarian; settings: 10 µM unless noted
[19] = test system: SK-OV-3 ovarian; settings: 10 µM unless noted

| SMILES | growth [1] | growth [2] | growth [3] | growth [4] | growth [5] | growth [6] | growth [7] | growth [8] | growth [9] | growth [10] | growth [11] | growth [12] | growth [13] | growth [14] | growth [15] | growth [16] | growth [17] | growth [18] | growth [19] |
| --- | --- | --- | --- | --- | --- | --- | --- | --- | --- | --- | --- | --- | --- | --- | --- | --- | --- | --- | --- |
| CCCCCCCCCNCCCCCCCCC | 81.9% | 59.5% | 36.4% | 70.4% | 81.5% | 42% | 88.9% | 23.7% | 49.7% | -22.9% (active) | -22.4% (active) | 73.5% | 63.5% | 29.2% | 50.8% | 86% | 83.7% | 68.3% | – |
| O=C(COc1cccc(/C=C2\Cc3ccc(Cl)cc3C2=O)c1)Nc1nccs1 | 98.1% | 89.3% | -68% (active) | 142% | 91.8% | 78.2% | 98.3% | 77.1% | 37.3% | 48% | 54.6% | – | 102% | 81.6% | – | 89.6% | 105% | 76.6% | 96% |
| CNC(=O)c1cc(Oc2ccc3nc(NC(=O)Nc4ccc(Cl)c(C(F)(F)F)c4)sc3c2)ccn1 | 9.24% (active) | 15.6% | -7.14% (active) | -55.1% (active) | -22.2% (active) | 53.4% | 30% | 27.8% | 38% | 22.6% | 61.4% | -11.1% (active) | 30.8% | -34% (active) | 56.8% | -61.1% (active) | -16.1% (active) | 11.4% | – |
| COc1ccc(COc2cc3oc(=O)c4cc(C(C)O)ccc4c3cc2OC)cc1 (configuration not stated) | 68.9% | 68.5% | 64.5% | 73.5% | 48.4% | 55.9% | 84.6% | 77.1% | 54.5% | 18.6% | 68% | 25% | 86% | 53.8% | 57.6% | 58.6% | – | 56.1% | 40.5% |
| COc1cc(N2CCC(N(C)C)CC2)ccc1Nc1ncc(Cl)c(Nc2ccccc2P(C)(C)=O)n1 | 20% | 1.55% (active) | -81.2% (active) | -43.9% (active) | 1.69% (active) | -60.9% (active) | -70% (active) | 10.4% | – | 6.79% (active) | 27.9% | 4.01% (active) | 1.36% (active) | 18.2% | -24.5% (active) | 16.3% | – | 78.1% | -77.7% (active) |
| CN(C)C[C@@H]1CCn2cc(c3ccccc32)C2=C(C(=O)NC2=O)c2cn(c3ccccc23)CCO1 | 30.5% | -59.7% (active) | -49.1% (active) | 11.5% | -89.9% (active) | -3.96% (active) | -4.95% (active) | -0.337% (active) | -4.3% (active) | -11.8% (active) | -18.8% (active) | -0.0404% (active) | -7.31% (active) | -45.9% (active) | -13.1% (active) | 1.36% (active) | – | 6.82% (active) | – |
| N#Cc1ccc(-n2nnc3ccccc32)cc1C#N | 79.2% | 101% | 88.5% | 134% | 103% | 85.4% | 72.8% | 93.1% | 93.3% | – | 101% | 99% | 110% | 110% | 104% | 101% | 105% | 101% | 98.8% |
| CCS(=O)(=O)N1CCN(c2ccc(Nc3ncc(C(N)=O)c(NC4CC4)n3)cc2)CC1 | 91.6% | 62.8% | 52.9% | 87.3% | 85.1% | 97.6% | 95.6% | 27.6% | 51.7% | 48.9% | 62.2% | 89% | 86.7% | 111% | 77.4% | 90.2% | – | 101% | – |
| CN1CCN(c2ccc(C(=O)Nc3n[nH]c4ccc(Cc5cc(F)cc(F)c5)cc34)c(NC3CCOCC3)c2)CC1 | 8.7% (active) | -6.17% (active) | -90.7% (active) | -5.76% (active) | -7.72% (active) | -80.7% (active) | -54.8% (active) | 1.8% (active) | – | -28.6% (active) | -29.6% (active) | 22.6% | 1.41% (active) | -6.27% (active) | -46.1% (active) | 32.8% | – | 10.8% | 20.1% |
